Screening results: PubChem BioAssay, National Center for Advancing Translational Sciences (NCATS)
APE1 inh-1: qHTS Assay for Inhibitors of the Human Apurinic/apyrimidinic Endonuclease 1 (APE1); recombinant APE1, TAMRA/BHQ-2 abasic DNA cleavage fluorescence; Potency, µM (doses to about 65.8 µM), for the others: top-dose activity change, negative = inhibition, most hits filed as inhibitors; 350,000 tested, 0.35% active; AID 2517, 2012;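 note: plate controls were vehicle for no effect and reference inhibitor for full effect; nearly all actives have a fitted effect of over 55% in size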
Target sequence (P27695 whole entry, looked up): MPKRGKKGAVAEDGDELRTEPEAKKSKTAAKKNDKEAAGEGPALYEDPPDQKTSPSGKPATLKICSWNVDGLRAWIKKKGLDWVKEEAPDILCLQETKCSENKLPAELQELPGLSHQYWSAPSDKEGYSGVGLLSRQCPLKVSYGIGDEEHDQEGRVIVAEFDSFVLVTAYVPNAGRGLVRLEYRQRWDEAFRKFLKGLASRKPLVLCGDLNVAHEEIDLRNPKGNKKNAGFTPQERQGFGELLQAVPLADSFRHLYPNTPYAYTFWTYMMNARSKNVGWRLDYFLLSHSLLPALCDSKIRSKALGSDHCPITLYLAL
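Readout is kinetic fluorescence (ex 525, em 598 nm) from cleavage of 50 nM TAMRA/BHQ-2 THF abasic duplex by 0.75 nM APE1, compound added 15 min beforehand at RT.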
L3MBTL1 inh: qHTS Assay for the Inhibitors of L3MBTL1; 230,000 tested, 0.66% active; AID 485360, 2010; AlphaScreen L3MBTL1–H3K9me1 peptide binding; Potency, µM (doses to about 57.1 µM), for inactives: top-dose activity, negative = inhibition, actives largely listed as inhibitors; Lethal(3)malignant brain tumor-like protein 1 (Homo sapiens), Q9Y468; note: nearly all actives have a fitted effect of over 60% in size
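Displacement of a biotinylated histone H3(1-15) peptide monomethylated at Lys9 (75 nM) from L3MBTL1 (50 nM) was measured by AlphaScreen after a 30 min room-temperature compound incubation; cefsulodin titration served as intraplate control.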
BLM helicase inh: qHTS Assay for Inhibitors of Bloom's syndrome helicase (BLM). RecQ-like DNA helicase BLM (Homo sapiens), P54132. recombinant BLM DNA unwinding, fluorescence dequenching. Potency, µM (doses to about 56.1 µM), without a hit: top-dose activity change, negative = inhibition, most hits filed as inhibitors. 350,000 tested, 0.2% active. AID 2528, 2010;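 note: plate controls were vehicle for no effect and no enzyme for full effect; nearly all actives have a fitted effect of over 35% in size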
JMJD2E inh: qHTS Assay for Inhibitors of Human Jumonji Domain Containing 2E (JMJD2E); JMJD2E catalytic domain, FDH-coupled NADH fluorescence (FDH is formaldehyde dehydrogenase); Potency, µM (titrated, usually from 57.1 µM), for inactives: top-dose activity change, negative = inhibition, usual class: inhibitors; 230,000 tested, 1.6% active; AID 2147, 2009; active = well fitted inhibition curve with a large enough effect, not every such curve was filed as active; inconclusive = small, poorly fitted or top-dose-only effect, or another doubt; inactive = no such curve, though single readings can be large or run the other way;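 note: 0% = wells with enzyme and -100% = buffer wells without enzyme; nearly all actives have a fitted effect of over 50% in size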
Target sequence (B2RXH2 1-337 limits assumed): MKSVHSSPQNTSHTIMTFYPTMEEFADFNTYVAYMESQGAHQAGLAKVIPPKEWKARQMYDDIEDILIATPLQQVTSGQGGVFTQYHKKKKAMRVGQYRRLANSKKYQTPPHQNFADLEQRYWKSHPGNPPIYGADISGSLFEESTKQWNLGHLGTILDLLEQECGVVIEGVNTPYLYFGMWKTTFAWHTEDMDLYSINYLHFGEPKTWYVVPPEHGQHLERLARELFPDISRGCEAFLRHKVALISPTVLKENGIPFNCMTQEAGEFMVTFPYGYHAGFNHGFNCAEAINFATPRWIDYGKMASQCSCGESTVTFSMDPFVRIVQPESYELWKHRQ
KAT2A inh: qHTS Assay for Inhibitors of GCN5L2; Histone acetyltransferase KAT2A (Homo sapiens), Q92830; GCN5L2 HAT assay, ThioGlo1 CoA-SH fluorescence; Potency, µM (series often up to 58.9 µM), for the others: top-dose activity change, negative = inhibition, most hits filed as inhibitors; 390,000 tested, 0.21% active; AID 504327, 2011
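Compounds, pin-transferred from DMSO stocks, meet 20nM GCN5L2 for 15 min before the reaction begins with H3(1-25) peptide (75uM) and acetyl-CoA (70uM). Thiol-reactive ThioGlo1 reports CoA release over 20 min at room temperature.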
RECQ1 inh-1: qHTS Assay for Inhibitors of RecQ-Like Dna Helicase 1 (RECQ1) | ATP-dependent DNA helicase Q1 (Homo sapiens), P46063 | RECQ1 DNA unwinding, red fluorescence kinetic read | Potency, µM (highest dose often 57.3 µM), without a hit: at the highest dose activity, negative = inhibition, hits mostly inhibitors | 240,000 tested, 0.54% active;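 note: plate controls were vehicle for no effect and no enzyme for full effect; nearly all actives have a fitted effect of over 30% in size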
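50 nM RECQ1T1 preincubated 15 min with compound in Tris pH 8.0 buffer with MgCl2, DTT, Tween-20 and 2.5 ug/ml poly(dI-dC); started with 200 nM TAMRA/BHQ-2 forked duplex and 2 mM ATP. Unwinding read as fluorescence (525/598 nm), two reads 2 h apart.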
DNA dye displace: Counterscreen for APE1 Inhibitors: Fluorescent Dye Displacement Assay; shares compounds with APE1 inh-1; DNA fluorescent dye displacement counterscreen, fluorescence; Potency, µM (titrated, usually from 28.5 µM), for inactives: at the highest dose activity change, negative = inhibition, hits mostly inhibitors; 480 tested, 7% active; AID 2564, 2010;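 note: loss of thiazole orange fluorescence as the dye is displaced from duplex DNA; 0% = ThO with dsDNA and no compound and -100% = ThO without dsDNA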
EndoIV counter: Counterscreen for APE1 Inhibitors: qHTS Assay for Inhibitors of Endonuclease IV; shares compounds with APE1 inh-1; E. coli Endo IV, fluorogenic AP-site DNA cleavage; Potency, µM (highest dose often 27.1 µM), for the others: at the highest dose activity change, negative = inhibition, usual class: inhibitors; 560 tested, 4% active; AID 2565, 2010;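 note: plate controls were uninhibited enzyme wells for no effect and no enzyme buffer wells for full effect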
APE1 inh-2: Confirmation qHTS Assay for Inhibitors of the Human Apurinic/apyrimidinic Endonuclease 1 (APE1) | shares compounds with APE1 inh-1 | purified APE1, fluorogenic abasic-site DNA cleavage | Potency, µM (top dose mostly 57.1 µM), without a hit: at the highest dose activity change, negative = inhibition, most hits filed as inhibitors | 750 tested, 44% active; note: nearly all actives have a fitted effect of over 30% in size
APE1 FP: qHTS FP-Based Assay for Inhibitors of the Human Apurinic/apyrimidinic Endonuclease 1 (APE1); shares compounds with APE1 inh-1; 480 tested, 7% active; Potency, µM (top dose mostly 28.5 µM), without a hit: at the highest dose activity, negative = inhibition, hits mostly inhibitors; APE1 binding to TAMRA-labelled double-stranded DNA, fluorescence polarization displacement
RECQ1 conf: Confirmation qHTS Assay for Inhibitors of RecQ-Like Dna Helicase 1 (RECQ1) | 610 tested, 28% active | AID 2708, 2010 | RECQ1 helicase DNA unwinding, fluorescence | Potency, µM (top dose mostly 229 µM), without a hit: at the top dose activity change, negative = inhibition, actives largely listed as inhibitors | shares compounds with RECQ1 inh-1; note: nearly all actives have a fitted effect of over 45% in size
ADP FP counter: Counterscreen for RECQ1 Inhibitors: ADP Fluorescence Polarization Displacement Assay; Potency, µM (titrated, usually from 228 µM), for inactives: at the highest dose activity change, negative = inhibition, most hits filed as inhibitors; shares compounds with RECQ1 inh-1; ADP fluorescence polarization displacement counterscreen; AID 2711, 2010; 530 tested, 27% active; note: nearly all actives have a fitted effect of over 45% in size
RECQ1 inh-2: Confirmation qHTS Assay for Inhibitors of RecQ-Like Dna Helicase 1 (RECQ1) - Round 2 Cherry Picks; shares compounds with RECQ1 inh-1; recombinant RECQ1 DNA unwinding, red fluorescence; Potency, µM (titrated, usually from 119 µM), inactives show top-dose activity, negative = inhibition, usual class: inhibitors; 1,100 tested, 15% active; AID 504841, 2011; note: nearly all actives have a fitted effect of over 50% in size
* = called active by the depositor; i = inactive; u = inconclusive; x = no result given; ! = not confirmed by another sample; [ ] = another dose, or the depositor's remark. This is one part of a sample in which hits are shown more often than they occur. Unless noted, calls come from the whole dose curve; as a rule, active = well fitted curve in the direction sought with a large enough effect; inconclusive = small, poorly fitted or top-dose-only effect, or another doubt; inactive = no such curve, though single readings can be large; an effect the other way counts as inactive or inconclusive. Unless noted, % is set by controls: 0 for no effect and ±100 for the full control effect; potency is the fitted concentration of half-maximal effect.

SMILES	APE1 inh-1	L3MBTL1 inh	BLM helicase inh	JMJD2E inh	KAT2A inh	RECQ1 inh-1	DNA dye displace	EndoIV counter	APE1 inh-2	APE1 FP	RECQ1 conf	ADP FP counter	RECQ1 inh-2
O=C(O)CCCCCn1c(SCC(=O)Nc2ccc(F)cc2)nc2ccsc2c1=O	-2.5%	x	-1.3%	2.1%	-2.6%	i	x	x	x	x	4.7%	-4.0%	x
O=c1oc2c(O)c(O)cc3c(=O)oc4c(O)c(O)cc1c4c23	0.0447µM*!	u	2µM*	2.51µM*	u	0.562µM*	0.0891µM*	u	0.0141µM*	28.2µM*	u	4.47µM*	x
Cc1ccc(OCc2ccc(C(=O)Nc3ccc(C(N)=O)cc3)o2)c([N+](=O)[O-])c1	-4.3%	5.5%	-0.9%	24.3%	-2.9%	u	x	x	x	x	x	x	u
NNC(=O)c1cc(O)c(O)c(O)c1	0.891µM*	0.562µM*	u	u	-3.4%	3.16µM*	2.7%	163.7%	3.98µM*	5.4%	8.1%[114 µM]	-10.6%[91.9 µM]	x
C=C(C)C(=O)Nc1cccc(C2=NOC3(C2)C[C@@H](C(N)=O)N(C(=O)c2ccc(OC)cc2)C3)c1 (some centres undefined)	u	x	-6.9%	-5.5%	4.1%	7.94µM*	x	x	u	x	25.1µM*	35.5µM*	x
CC(=O)NC1=NN(C(C)=O)C(C)(c2ccccc2)S1 (centres undefined)	2.82µM*	31.6µM*	u	-5.8%	-3.1%	39.8µM*	5.2%	-4.2%	1.41µM*	-5.9%	x	x	-2.1%
CCCSC1=N/C(=C\C=C\c2ccco2)C(=O)S1	3.98µM*	5.62µM*	20µM*	8.91µM*	-23.4%	7.94µM*	-3.1%	17.7%	u	u	31.6µM*	12.6µM*	u
O=C(CSc1nnc(COc2ccccc2)n1Cc1ccco1)NCc1ccco1	u	u	-25.5%	-3.7%	-13.4%	-22.0%	x	x	x	x	x	x	x
CN(C(=O)c1cc2c(=O)n3ccccc3nc2n1C)c1ccccc1	x	x	-4.1%	x	-4.5%	x	x	x	x	x	x	x	x
CCc1ccc(NC(=O)CSc2nc3ccsc3c(=O)n2CCC(=O)O)cc1	-15.0%	x	0.8%	x	-13.3%	x	x	x	x	x	x	x	x
O=C1c2ccccc2C(=O)N1/N=C/c1ccc(O)c(O)c1O	0.708µM*	x	-24.3%	2.24µM*	-14.5%	6.31µM*	-9.8%	73.2%	u	4.1%	u	35.5µM*	x
O=C(O)CC(NCc1ccco1)C(=O)OCCc1ccccc1 (centres undefined)	2.1%	1.9%	-0.8%	2.6%	-8.1%	-5.2%	x	x	x	x	x	x	x
CC1(C)SC2C(N3C(=O)C(c4ccccc4)NC3(C)C)C(=O)N2C1C(=O)O (centres undefined)	x	x	-7.5%	u	0.9%	14.1µM*	-8.1%[57.1 µM]	14.3%[57.1 µM]	u	u	89.1µM*	31.6µM*	x
Cc1cccc(NC2=Nc3ccccc3N3C2=Nc2c(c(C)nn2-c2ccccc2)C3c2ccc(O)c(O)c2)c1 (centres undefined)	-4.0%	12.2%	-6.4%	u	-4.4%	-10.9%	x	x	x	x	x	x	x
O=C(O)CC/C(=C\c1ccc(N2CCCC2)c([N+](=O)[O-])c1)c1nc2ccccc2s1	u	-25.7%	u	8.1%	1.8%	u	x	x	x	x	x	x	u
Cc1ccc(NC(=O)Cn2nnc(C(=O)NCc3cccs3)c2N)cc1F	-13.4%	x	-6.4%	x	-3.5%	x	x	x	x	x	x	x	x
